Screening data: PubChem BioAssay, Sanford-Burnham Center for Chemical Genomics
CYP2C19 inh: human CYP2C19 inhibition; P33261; CYP2C19 Supersomes, luciferin-H EGE luminescence, 30 min; inhibition, % at 5 µM; 96,000 compounds, 21% hits;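 active = CYP2C19 inhibition above a set limit at 5 µM in the primary screen, cut at about 50% in these data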
CYP2C19 activ: cytochrome P450 2C19 (human) activation | P33261 | recombinant CYP2C19, luciferin-H EGE luminescence; active compounds read high; 0 = fully inhibited enzyme, 1 = untreated enzyme | activation factor at 5 µM | 96,000 tested, under 10 active | AID 1025;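 active = activation factor of at least 2 at 5 µM in the primary screen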
CYP2C9 activ: activators of human CYP2C9; P11712; recombinant CYP2C9, luciferin-H conversion, luminescence; active compounds read high; factor 1 = untreated enzyme, 0 = blocked; activation factor at 5 µM; 96,000 compounds, 1.4% hits;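 active = activation factor of 2 or more for CYP2C9 at a 5 µM dose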
Target sequence (P11712 whole entry, looked up): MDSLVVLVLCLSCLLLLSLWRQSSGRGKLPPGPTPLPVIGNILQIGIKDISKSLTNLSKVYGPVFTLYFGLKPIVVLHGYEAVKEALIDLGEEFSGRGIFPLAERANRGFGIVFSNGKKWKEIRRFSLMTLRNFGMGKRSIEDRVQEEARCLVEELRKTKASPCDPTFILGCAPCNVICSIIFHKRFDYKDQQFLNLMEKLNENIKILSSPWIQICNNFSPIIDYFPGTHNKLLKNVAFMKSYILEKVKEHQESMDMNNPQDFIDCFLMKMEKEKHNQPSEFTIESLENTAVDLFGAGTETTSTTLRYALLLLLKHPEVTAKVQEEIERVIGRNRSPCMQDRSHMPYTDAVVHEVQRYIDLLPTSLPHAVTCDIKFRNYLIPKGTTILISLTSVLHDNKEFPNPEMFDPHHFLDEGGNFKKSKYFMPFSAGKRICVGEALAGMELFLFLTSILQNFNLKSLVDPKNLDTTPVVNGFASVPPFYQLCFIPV
CYP2C9 inhib: human CYP2C9 inhibition; P11712; CYP2C9 Supersomes, luciferin-H conversion, luminescence; inhibition, % at 5 µM; 96,000 compounds, 20% hits; AID 777;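 active = blocking of liver enzyme CYP2C9 beyond about 50% at 5 µM, limit read from the data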
Numbers stand for hits; - = inactive. Sampled rows, rich in hits. Any-hit rate of the full collection: about 31%.

SMILES	CYP2C19 inh	CYP2C19 activ	CYP2C9 activ	CYP2C9 inhib
CCOc1ccc(N(CC(=O)Nc2cccc(OC)c2)S(=O)(=O)c2c(C)noc2C)cc1	93	-	-	92
COc1ccc(C2SCC(=O)N2c2c(C)n(C)n(-c3ccccc3)c2=O)c(OC)c1 (stereo not drawn)	55.3	-	-	-
COc1ccc(COC(=O)NNC(=O)c2ccccc2Cl)cc1	71.6	-	-	-
CCN(CC)C(=O)Oc1ccccc1NC(C)=O	-	-	-	-
Cc1ccc(-c2nc3ccccc3o2)cc1NC(=O)c1ccc2c(c1)OCO2	-	-	-	70
O=C(Nc1ccc(N2CCN(C(=O)c3ccc(Cl)cc3)CC2)cc1)c1cccnc1	-	-	-	-
O=C(CCNS(=O)(=O)c1cccs1)N1CCCCCC1	-	-	-	-
Cc1onc(-c2ccccc2Cl)c1C(=O)NCc1nc(-c2ccccc2)no1	67	-	-	-
COc1cccc(NC(=O)N(CCCN2CCOCC2)C(C)c2cc3ccccc3o2)c1 (stereo not drawn)	-	-	-	51.6
CCn1c(-c2ccc3[nH]c(C)c(C)c3c2)n[nH]c1=S	77.7	-	-	89.7
S=c1[nH]nc(COc2ccccc2)n1/N=C/C(Cl)=C/c1ccccc1	-	-	-	-
Cc1nnc(SCC(=O)NCc2ccco2)n1-c1ccccc1	-	-	-	-
Cc1cccc(C(C)(C)C)c1OCCCCN1CCCC1	-	-	-	-
O=C(NC1CCCC1)C(c1ccc(Cl)cc1)N1CCc2ccccc21 (stereo not drawn)	-	-	-	-
O=C(Cn1ccc2ccccc2c1=O)N1CCN(c2cccc(Cl)c2)CC1	-	-	-	-
COc1nc(Oc2ccc(C(=O)OCC(N)=O)cc2)nc(N(C)C)n1	-	-	-	-
Cc1nn(Cc2cccc(C(=O)Nc3ccn(Cc4c(F)c(F)cc(F)c4F)n3)c2)c(C)c1[N+](=O)[O-]	86	-	-	93
O=c1[nH][nH]c(C(F)(F)F)c1C=NCc1cccc(Cl)c1	68	-	-	-
COc1cccc(NC(=O)N(CCCN2CCOCC2)C(C)c2cc3cccc(OC)c3o2)c1 (stereo not drawn)	66.5	-	-	66.9
Cc1nnc(SCC(=O)Nc2nsc(-c3ccccc3)n2)s1	-	-	-	-
Cc1nc2sc(C(c3cccc(F)c3)N3CCC(C)CC3)c(O)n2n1 (stereo not drawn)	80.3	-	-	-
O=C(COC(=O)c1ccc2c(c1)OCCO2)NCCC1=CCCCC1	-	-	-	-
CC1(C)CSC(=S)N1S(=O)(=O)c1ccccc1	75	-	-	-
CCOC(=O)C1CCCN(c2nc3ccccc3nc2C(C#N)C(=O)NCc2ccccc2)C1 (stereo not drawn)	-	-	-	62.1
CCOC(=O)c1cccc(NC(=O)CSc2nnc(C3CCCCC3)n2CC)c1	-	-	-	-
SMILES	CYP2C19 inh	CYP2C19 activ	CYP2C9 activ	CYP2C9 inhib
CCOc1cc(/C=C2/C(=N)N3C=CSC3=NC2=O)ccc1OCCCOc1ccccc1C	-	-	-	73.7
CCOC(=O)N1CCN(C(=O)C(NC(=O)c2ccc(CC)cc2)C(C)C)CC1 (stereo not drawn)	-	-	-	-
CCOC(=O)c1c(C)oc2c1c(C(c1cccnc1)N1CCCCC1)c(O)c1ccccc12 (stereo not drawn)	-	-	-	-
Cc1ccc(Cl)cc1NC(=O)CC(O)(C(F)(F)F)C(F)(F)F	75	-	-	-
CCc1ccc(N/C(SCc2cccc(F)c2)=C(/C#N)C(=O)NCc2ccco2)cc1	55	-	-	68
C/C(NCCCn1ccnc1)=C(\C#N)C(N)=O	-	-	-	-
Cc1ccc(-c2nnn(CC(=O)N3CCN(c4ccccc4)CC3)n2)o1	-	-	-	-
O=C(CSc1ncc(-c2ccccc2)n1-c1ccccc1)NCc1ccco1	50.2	-	-	74.3
Cc1noc(C)c1C(=O)OCC(=O)NC1CC1	-	-	-	-
COc1ccccc1CNC(=O)Nc1cccs1	87.5	-	-	-
Cc1nc(-c2ccccc2)cc(N2CCCC2)n1	51	-	-	-
CCCn1c(=O)c2ccccc2n2c(SCc3nnc(-c4ccccc4Br)o3)nnc12	70	-	-	58
O=C(CCNS(=O)(=O)c1ccc(Br)s1)NC1CCCC1	-	-	2.1	-
CCOC(=O)c1cccc(NC(=O)CCn2cccc2)c1	-	-	-	-
CC(=O)c1cc2c(cc1NC(=O)CN1CCC(Cc3ccccc3)CC1)OCO2	71.3	-	-	86.7
CCOc1ccc(N(CC(=O)NC(C)(C)C)S(=O)(=O)c2c(C)noc2C)cc1	50	-	-	-
Cc1ccc(CCC(=O)Nc2nccs2)o1	63	-	-	-
Cn1c(CCN2CCN(c3ccc(F)cc3)CC2)nc2cc(NC(=O)c3ccco3)ccc21	-	-	-	-
Cn1cc(C(=O)N2CCN(C(=O)c3ccco3)CC2)c2c3ccccc3n(C)c2c1=O	-	-	-	-
O=C(Nc1nc(-c2ccncc2)cs1)c1ccco1	97.2	-	-	75.7
COC(=O)CN(c1ccc(F)cc1)S(=O)(=O)c1ccc2c(c1)OCCO2	-	-	-	54
CN1CC[n+]2c(CN3C(=O)c4ccccc4C3=O)csc21	-	-	-	-
COc1ccccc1-c1cc(C(=O)Nc2cccnc2)no1	-	-	2.1	-
CCSc1nc2c(c(=O)[nH]1)C(c1ccncc1)C(C(=O)OC(C)C)=C(C)N2 (stereo not drawn)	89.8	-	-	56.6
CC(=O)NC(N1CCCCC1)C(F)(F)C(F)(F)C(F)(F)C(F)F (stereo not drawn)	99	-	-	65
SMILES	CYP2C19 inh	CYP2C19 activ	CYP2C9 activ	CYP2C9 inhib
CCOC(=O)c1sc(NC(C)=O)nc1-c1ccccc1	-	-	-	-
CCCN(CCC)C(=O)CC(c1ccccc1)c1cc(C)ccc1O (stereo not drawn)	-	-	-	53
Cc1ccc(C)c(/C=N/NC(=S)NCCc2ccccc2)c1	-	-	-	-
Cc1cccc(N(CC(=O)N/N=C/c2ccc(OCC(=O)NCc3ccco3)cc2)S(C)(=O)=O)c1C	77	-	-	96
Cc1ccccc1C(=O)N1CCN(c2ccc(NC(=O)CSc3ccc(Cl)cc3)cc2)CC1	-	-	-	-
CCOC(=O)c1cc(C(=O)OCC)c2cccc(C)n2c1=O	-	-	-	-
O=C(CSc1nnc(-c2ccccc2)n1Cc1ccccc1)N1CCCC1	-	-	-	-
C=CCN1C(=O)NC2(CCCCC2)C1=O	-	-	-	-
CC(=O)n1nc(-c2ccccc2)nc1NCc1ccc(F)cc1	-	-	-	-
Cc1nc(C)c(C(=O)NCc2ccccc2Cl)o1	-	-	-	-
CCCCCn1c(N2CCOCC2)nc2c1c(=O)n(CC(N)=O)c(=O)n2C	-	-	-	-
